Compound activity (PubChem BioAssay)
Rows were chosen to be rich in hits. Some 3% of all compounds tested hit in one or more screens of this group.
p53null 32C tox: selectivity test: cytotoxicity in p53 null cells, permissive temperature. H1299-neo p53 null cells, ATP luminescence, 24 h, 32C. Potency, µM (top dose mostly 46.1 µM), without a hit: top-dose activity change, negative = cytotoxicity, most hits filed as cytotoxic. 0.62% of 55,000 active. AID 903;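 note: potency is the fitted concentration of half-maximal effect; 0% = DMSO only and -100% = full killing by 100 µM tamoxifen; nearly all actives have a fitted effect of over 55% in size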
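AC50 values derive from Hill modelling of qHTS concentration-response data (up to 46 uM) in H1299-neo cells. Cells were treated 24 h at 32C following overnight attachment at 37C; viability was read as cellular ATP.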
S16 viability: toxic to S16 Pmp22-F2sN Schwann cells | 0.48% of 43,000 active | S16 Pmp22-F2sN Schwann cells viability, CellTiter-Glo, 24 h | Potency, µM (top dose mostly 57.5 µM), for the others: at the top dose activity change, negative = cytotoxicity, hits mostly cytotoxic; note: potency is the fitted concentration of half-maximal effect; % is set by controls: 0 for no effect and ±100 for the full control effect; nearly all actives have a fitted effect of over 65% in size
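Luminescence from CellTiter-Glo, read by CCD camera after a 15 min room-temperature incubation, served as the viability signal. Reporter Schwann cells (S16 Pmp22-F2sN) had been treated with pin-transferred compounds for 24 h at 37C.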
OvCa metastasis: ovarian cancer metastasis inhibition, 3D TME model; SKOV3ip1-GFP adhesion/invasion on 3D omental model, fluorescence; Potency, µM (series often up to 45.8 µM), without a hit: at the highest dose activity change, negative = inhibition, usual class: inhibitors; 0.1% of 46,000 active; AID 1963576;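 note: potency is the fitted concentration of half-maximal effect; plate controls were DMSO wells for no effect and tomatine positive control wells for full effect; nearly all actives have a fitted effect of over 65% in size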
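Adhesion/invasion was scored as fixed GFP-labeled SKOV3ip1 cell counts (488/509 nm), normalized to DMSO and tomatine controls. Cancer cells in serum-free medium, with four compound doses (0.36-46 umol/L), sat 2 hr at RT then 16 hr at 37 C on a 48 hr fibroblast/mesothelial/ECM culture.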
p53null 39C tox: kills p53 null cells at the nonpermissive temperature | H1299 p53-null (neo) cells, 39C, ATPlite viability, 24 h | Potency, µM (series often up to 46.1 µM), without a hit: top-dose activity, negative = cell killing, hits mostly cytotoxic | 0.97% of 55,000 active;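 note: potency is the fitted concentration of half-maximal effect; 0% = DMSO only and -100% = full killing by 100 µM tamoxifen; nearly all actives have a fitted effect of over 50% in size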
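Cells seeded at 600/well, 37C overnight. Compound added (up to 46 uM), plates shifted to 39C for 24 hr. ATPlite added, luminescence read after 20 min at room temperature.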
PMP22 txn prim: modulates PMP22 transcription in S16 Schwann cells | AID 1508649 | 2% of 43,000 active | S16 Pmp22-F2sN Schwann cells, FLuc/NLuc coincidence luminescence, 24 h | Potency, µM (series often up to 57.5 µM), for inactives: at the top dose activity change, negative = inhibition, actives largely listed as inhibitors; active = clear falling dose curves in both reporters; inconclusive = both reporters move, but less clearly or upward; inactive = either reporter flat; the % is the NLuc reporter signal; note: potency is the fitted concentration of half-maximal effect; % is set by controls: 0 for no effect and ±100 for the full control effect
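Luminescent read-out of sequential FLuc and NLuc signals from a reporter embedded in the Pmp22 3' UTR of S16 Schwann cells, taken after 24 h compound exposure at 37C; compounds reducing both signals score as inhibitors of expression.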
mTORC1 inh: reduces mTORC1 signaling in Tsc2 and p53 null MEF cells; Potency, µM (doses to about 38.3 µM), inactives show at the top dose activity change, negative = inhibition, usual class: inhibitors; 0.78% of 44,000 active; Tsc2-/- p53-/- MEF, phospho-rpS6 immunofluorescence/PI, 24 h;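 note: potency is the fitted concentration of half-maximal effect; plate controls were DMSO for no effect and rapamycin for full effect; nearly all actives have a fitted effect of over 50% in size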
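Tsc2-/-, p53-/- mouse embryonic fibroblasts (empty-vector line) exposed to compound 24 hrs at 37 C, fixed, immunostained for phospho-rpS6 and counterstained with propidium iodide. Acumen laser scanning gives % positive cells from Alexa 488/PI ratio, thresholded using 7.5 nM rapamycin; PI count gives viability.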
NLuc saturating: NanoLuc enzyme inhibition artifact for PMP22 screen; AID 1508638; 4% of 690 active; shares compounds with PMP22 txn prim; Potency, µM (series often up to 57.5 µM), inactives show at the top dose activity change, negative = inhibition, hits mostly inhibitors; Secreted NLuc enzyme (filtered S16 cell medium), Nano-Glo luminescence; note: potency is the fitted concentration of half-maximal effect; % is set by controls: 0 for no effect and ±100 for the full control effect
NLuc Km ctr: inhibits NanoLuc under Km conditions, PMP22 counter-screen | secreted NLuc enzyme, coelenterazine luminescence, Km conditions | 5% of 690 active | AID 1508639 | Potency, µM (titrated, usually from 57.5 µM), without a hit: top-dose activity change, negative = inhibition, hits mostly inhibitors | shares compounds with PMP22 txn prim; note: potency is the fitted concentration of half-maximal effect; % is set by controls: 0 for no effect and ±100 for the full control effect
FLuc ctr PMP22: inhibits firefly luciferase, PMP22 counter-screen; 690 tested, under 10 active; shares compounds with PMP22 txn prim; purified P. pyralis FLuc, luminescence, 10 min; AID 1508640; Potency, µM (top dose mostly 57.5 µM), for the others: at the highest dose activity, negative = inhibition, most hits filed as inhibitors; note: % of control where 0% means no effect
Target sequence (P08659 whole entry, looked up): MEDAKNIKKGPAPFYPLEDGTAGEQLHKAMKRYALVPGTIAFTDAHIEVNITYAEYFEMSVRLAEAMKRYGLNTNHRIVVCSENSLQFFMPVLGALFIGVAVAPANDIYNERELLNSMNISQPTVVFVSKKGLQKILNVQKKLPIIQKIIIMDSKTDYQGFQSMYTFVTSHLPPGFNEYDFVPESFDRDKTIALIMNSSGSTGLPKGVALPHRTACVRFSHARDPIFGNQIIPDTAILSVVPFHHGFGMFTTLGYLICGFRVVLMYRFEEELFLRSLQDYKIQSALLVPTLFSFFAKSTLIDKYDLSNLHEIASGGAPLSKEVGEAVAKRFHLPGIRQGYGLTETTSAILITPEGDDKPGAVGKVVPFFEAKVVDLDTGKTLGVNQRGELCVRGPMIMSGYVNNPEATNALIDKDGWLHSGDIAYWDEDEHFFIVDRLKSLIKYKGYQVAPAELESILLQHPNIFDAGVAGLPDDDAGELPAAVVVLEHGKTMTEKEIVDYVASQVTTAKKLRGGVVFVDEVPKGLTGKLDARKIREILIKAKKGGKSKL
S16 F2sN tox cnf: confirmation of cytotoxicity in S16 Pmp22-F2sN Schwann cells (luciferase reporters placed in the Pmp22 gene) | shares compounds with PMP22 txn prim | S16 Schwann cells viability, CellTiter-Glo ATP luminescence, 24 h | Potency, µM (highest dose often 57.5 µM), for the others: top-dose activity change, negative = viability loss, actives largely listed as cytotoxic | 7% of 690 active | AID 1508641; note: potency is the fitted concentration of half-maximal effect; % is set by controls: 0 for no effect and ±100 for the full control effect
PMP22 txn conf: PMP22 transcription modulation, confirmatory; S16 Schwann cells Pmp22-F2sN, dual luciferase, 24 h; shares compounds with PMP22 txn prim; 22% of 690 active; Potency, µM (doses to about 57.5 µM), for inactives: at the highest dose activity change, negative = inhibition, most hits filed as inhibitors; active = clear falling dose curves in both reporters; inconclusive = both reporters move, but less clearly or upward; inactive = either reporter flat; the % is the FLuc reporter signal; note: potency is the fitted concentration of half-maximal effect
PMP22 HiBiT cnf: confirmation of modulators of rat PMP22 protein expression. shares compounds with PMP22 txn prim. S16 Schwann cells Pmp22-HiBiT, luminescence, 48 h. Potency, µM (highest dose often 27.9 µM), for the others: at the top dose activity change, negative = inhibition, hits mostly inhibitors. 95 tested, under 10 active
Target sequence (P25094 whole entry, looked up): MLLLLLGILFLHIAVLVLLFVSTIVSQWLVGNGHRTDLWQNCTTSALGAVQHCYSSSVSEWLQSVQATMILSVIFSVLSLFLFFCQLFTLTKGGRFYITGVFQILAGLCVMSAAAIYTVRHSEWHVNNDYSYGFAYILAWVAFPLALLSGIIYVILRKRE
An asterisk follows results filed as active; i = inactive; u = inconclusive; x = no result given; [ ] = remark or other dose. Unless noted, calls come from the whole dose curve; as a rule, active = well fitted curve in the direction sought with a large enough effect; inconclusive = small, poorly fitted or top-dose-only effect, or another doubt; inactive = no such curve, though single readings can be large; an effect the other way counts as inactive or inconclusive.

SMILES	p53null 32C tox	S16 viability	OvCa metastasis	p53null 39C tox	PMP22 txn prim	mTORC1 inh	NLuc saturating	NLuc Km ctr	FLuc ctr PMP22	S16 F2sN tox cnf	PMP22 txn conf	others
CCc1cccc(C)c1NC(=O)c1nc2ccccc2nc1N1CCCCC1	8%	0%	-5%	-9%	u	-8%	-5%	u	2%	9%	-27%
Cc1ccc(/C=C/c2onc(C)c2S(=O)(=O)N2CCC(C(=O)NCC(C)c3ccccc3)CC2)cc1 (stereo unspecified)	-2%	27%	i	8%	13µM*	2%	-3%	-1%	7%	2%	u
COc1ccc(CNC(=O)c2cc3c(-c4ccc(Cl)cc4)nn(C)c3s2)cc1	9%	11%	-26%	-7%	-5%	-13%	x	x	x	x	x
CC(c1ccccc1)n1cc2c(c1-c1ccccc1Br)c(=O)n(C)c(=O)n2C (stereo unspecified)	15%	-9%	-14%	10%	-7%	-12%	x	x	x	x	x
CC(C=CC=C(C)C=CC1=C(C)CCCC1(C)C)=CC=CC=C(C)C=CC=C(C)C=CC1=C(C)CCCC1(C)C	x	x	-3%	x	x	x	x	x	x	x	x
COC(=O)c1c(-c2ccc(Cl)cc2)noc1N1CCN(c2ccc(F)cc2)CC1	-3%	8%	-5%	u	3.8µM*	0%	-1%	1%	-1%	u	13µM*	PMP22 HiBiT cnf=76%
CCCCc1ccc(C(=O)Nc2ccc3nc(N4CCN(CC)CC4)cc(C)c3c2)cc1	1%	u	-7%	-14%	u	2.1µM*	x	x	x	x	x
Cc1ccc(NC(=O)c2cccc(C(C)(C)C#N)c2)cc1Nc1ccc2ncn(C)c(=O)c2c1	x	x	55%	x	x	x	x	x	x	x	x
O=C(CCS(=O)(=O)c1cc(Br)cc2c1N(C(=O)C1CC1)CC2)N1CCN(c2cccc(C(F)(F)F)c2)CC1	13%	u	-27%	9%	13µM*	-4%	-3%	11%	5%	5%	-43%
O=C(O)C1(Cc2cccc(Nc3nccs3)n2)CCC(Oc2cccc(Cl)c2F)CC1 (stereo unspecified)	x	x	16%	x	x	x	x	x	x	x	x
NC[C@@H]1O[C@@H](O[C@H]2[C@@H](O)[C@H](O[C@@H]3[C@@H](O)[C@@H](N)C[C@H](N)[C@H]3O[C@H]3O[C@H](CN)[C@@H](O)[C@@H](O)[C@H]3N)O[C@H]2CO)[C@H](N)[C@@H](O)[C@@H]1O	x	x	37%	x	x	x	x	x	x	x	x
O=C(NC1CCOCC1)c1ccc(-c2cc(-c3cn[nH]c3-c3ccccn3)ccn2)cc1	x	x	-25%	x	x	x	x	x	x	x	x
CCC1CN(C(=O)NCc2ccc(C)cc2)c2ccccc2O1 (stereo unspecified)	19%	3%	-1%	3%	2%	-22%	x	x	x	x	x
CCC1=Nc2cc(C(=O)NCCCOC)ccc2Sc2ccc(Br)cc21	6%	1%	i	u	1.3µM*	u	-11%	-5%	8%	u	u	PMP22 HiBiT cnf=u
CCc1nnc(SCC(=O)N(C)c2ccccc2)c2cc3sccc3n12	-1%	u	-8%	-11%	13µM*	1%	u	u	-12%	-13%	u
CC(C)CN(c1ccccc1)S(=O)(=O)c1nnc(NC(=O)c2ccco2)s1	u	1%	9%	2µM*	-28%	-3%	x	x	x	x	x
N#Cc1cc(NC(=O)Nc2nnc(-c3ccncc3)s2)ccc1-c1cn[nH]c1	x	x	-5%	x	x	x	x	x	x	x	x
CCOC(=O)c1ccc(N2C(=O)c3n[nH]c(-c4cccs4)c3C2c2ccc(O)c(OC)c2)cc1 (stereo unspecified)	17%	u	i	42%	16µM*	u	u	u	-9%	-19%	u
Cc1ccc(C)c(N2CCN(CCCNC(=O)Cn3c(-c4cccs4)cc4ccccc43)CC2)c1	u	u	u	u	13µM*	u	-4%	-5%	-1%	u	u	PMP22 HiBiT cnf=15%
Cc1cccc(C)c1Nc1c(-c2ccsc2)nc2ccccn12	36%	u	-7%	u	9.5µM*	-12%	u	22µM*	2%	1%	u
C[C@H](NC(=O)c1sccc1OCc1ccc(Cl)cc1)c1ccccc1	x	x	-6%	x	x	x	x	x	x	x	x
C[C@]12CC[C@@H]3c4ccc(O)cc4CC[C@H]3[C@H]1C[C@@H](O)[C@H]2O	x	x	4%	x	x	x	x	x	x	x	x
CCc1ccc2ncc(C(=O)c3ccc(C)c(C)c3)c(N3CCC(C(N)=O)CC3)c2c1	17%	-8%	i	u	13µM*	-1%	5.4µM*	7.7µM*	-1%	-13%	u
CNCc1ccc(-c2[nH]c3cc(F)cc4c3c2CCNC4=O)cc1	x	x	-6%	x	x	x	x	x	x	x	x
O=C(CSc1c2c(nc3ccc(Cl)cc13)CCCC2)N1CCN(c2cccc(Cl)c2)CC1	28%	-12%	-9%	22%	20µM*	-19%	-8%	-1%	0%	17%	u
